Screening results from PubChem BioAssay.
Rows were chosen to be rich in hits. Some 4.4% of all compounds tested hit in one or more screens of this group.
PfHsp90 yeast 2: growth inhibition of yeast expressing Plasmodium Hsp90; S. cerevisiae expressing PfHsp90, BacTiter-Glo ATP, 48 h; yeast lacking PDR1 and PDR3 efflux regulators; inhibition, % at 9.4 µM; actives 0.32% (n = 310,000); AID 504621;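 active = every replicate shows inhibition above about 80%, whatever the replicate mean, limit read from the data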;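 note: 0% = DMSO neutral controls and 100% = 20 µM radicicol positive controls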
TIM10 inh: inhibits growth of TIM10 yeast strain; inhibition, % at 10 µM; actives 1.4% (n = 330,000); AID 463195; S. cerevisiae TIM10 strain growth, BacTiter-Glo luminescence, 24 h;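 active = inhibition of 40% or more at the single tested concentration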;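 note: wild-type TIM10 isogenic control strain grown at permissive 25 °C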
tim23-1 inh: growth inhibitors of tim23-1 mutant yeast; S. cerevisiae tim23-1 growth, BacTiter-Glo luminescence, 24 h; inhibition, % at 20 µM; actives 1.3% (n = 330,000); AID 463212;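 active = growth inhibition of the mutant yeast at or above 50%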;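 note: temperature-sensitive mutant grown at 25 °C; plate controls were DMSO-treated mutant yeast for no effect and medium wells lacking yeast for full effect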
Mot1-301 SUMO: SUMOylation pathway inhibition by Mot1-301 growth rescue | S. cerevisiae Mot1-301 growth rescue, ATP luminescence, 38.5C; percent above DMSO median, 100 means doubled | growth rescue, % at 18.8 µM | actives 1% (n = 320,000);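 active = every valid replicate shows activation above 250% relative to neutral control wells; inactive = the rest, any valid replicate at or below 250%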;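 note: OY570 slx delta 5 strain wells were the positive control but not used for scaling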
tim10-1 inh: tim10-1 yeast growth inhibition; S. cerevisiae tim10-1 ts strain growth, BacTiter-Glo, 24 h; inhibition, % at 20 µM; actives 2.2% (n = 330,000);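 active = inhibition of at least 40%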;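 note: mutant grown at 25 °C; 0% = DMSO wells with yeast and 100% = wells holding no yeast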
tim23-1 conf: confirmation of tim23-1 mutant yeast growth inhibitors. shares compounds with tim23-1 inh. S. cerevisiae tim23-1 growth, BacTiter-Glo luminescence, 24 h. inhibition, % at 20 µM. actives 83% (n = 4,400). AID 463218;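 active = inhibition above about 39% in either of two replicate wells at 20 µM, limit read from the data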;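 note: temperature-sensitive tim23-1 mutant grown at 25 °C; 0% = DMSO wells with yeast and 100% = medium wells without yeast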
* marks the source's active call; other numbers are inactive results; · = no result shown.

SMILES	PfHsp90 yeast 2	TIM10 inh	tim23-1 inh	Mot1-301 SUMO	tim10-1 inh	tim23-1 conf
Oc1ccc(Br)cc1-c1n[nH]c(=S)n1Cc1ccccc1	-19	18	25	-21	18	·
CCC(=O)N1CCc2cc(Br)cc(S(=O)(=O)N3CCCCC3CC)c21 (stereo unspecified)	28	13	29	30	20	·
CC(C)(C)OC(=O)N1CCC[C@H]1c1nnc(SCc2ccccc2Cl)o1	-8	14	27	77	29	·
Cc1cccc(/C=N/NC(=O)c2c(-c3ccccc3)noc2C)c1O	-21	33	53*	-20	24	51*
O=C(NC(=S)NCc1ccccc1)C1CCCCC1	62	13	55*	8	20	26
CCOC(=O)/C(=C/c1ccc(OC(=O)c2ccncc2)cc1)C(C)=O	-67	27	53*	-5	20	70*
Cc1cc(=O)[nH]c(N/N=C/c2cccc(Br)c2)n1	10	-12	6	23	15	·
C=CCc1c(C)nc(SC)nc1Nc1ccc(C(C)=O)cc1	-3	11	50*	-12	31	45*
Cc1ccc(C(=O)N2CCOCC2)cc1S(=O)(=O)N1CCCCC1	15	-5	-2	-7	3	·
CCCCn1c(N)c(N(CCC(C)C)C(=O)c2ccc3c(c2)OCCO3)c(=O)[nH]c1=O	·	22	59*	-1	30	56*
Cc1nc(SCc2nc3cc(Cl)c(F)cc3[nH]2)c2oc3ccccc3c2n1	-11	35	56*	1	33	50*
Cc1cccc(C(=O)O/N=C(\N)c2ccc(Br)cc2)c1	25	12	96*	8	7	51*
COCCOC(=O)C1=C(C)NC(=O)NC1c1ccc(-c2cc(Cl)ccc2Cl)o1 (stereo unspecified)	-4	11	12	157	23	·
Cc1cccc(C)c1OCc1cc(C(=O)N2CCN(Cc3nccn3C)CC2)no1	13	11	-4	9	-6	·
COc1ccc(Nc2cc(C)c3ccc(O)cc3n2)cc1	15	-25	51*	-2	-46	-11
O=C(COc1ccc(Cl)cc1Cl)NCc1ccco1	-11	-10	14	·	1	·
CC12CN3CC(C)(CN(C1)C3c1ccc(Br)cc1O)C2 (stereo unspecified)	1	12	51*	47	32	45*
COc1ccc(Cl)cc1C(=O)Nc1ccc2c(c1)OCCO2	3	16	43	55	17	·
CC(c1nc2ccccc2c(=O)[nH]1)N1CCCN(S(=O)(=O)c2ccc(F)cc2)CC1 (stereo unspecified)	-7	11	22	20	17	·
COc1cc(C2=NOC(C(=O)N3CCCCCC3)C2)cc(OC)c1OC (stereo unspecified)	-5	5	15	-19	-8	·
O=C1c2cccc(O)c2C(=O)c2c(O)cccc21	·	27	44	-53	22	·
COc1ccc(C(=O)Nc2nc3ccccc3[nH]2)cc1	31	24	60*	95	-38	61*
COc1ccc(-c2nnc3sc(-c4ccco4)nn23)cc1OC	25	-19	-24	151	-2	·
S=C(Nc1cc(Cl)ccc1Oc1ccccc1)N1CCN(c2ccccn2)CC1	-36	·	·	-11	·	·
Cc1cc(C)n2c(SCC(=O)NC3CCCC(C)C3C)nnc2n1 (stereo unspecified)	11	6	7	71	5	·
SMILES	PfHsp90 yeast 2	TIM10 inh	tim23-1 inh	Mot1-301 SUMO	tim10-1 inh	tim23-1 conf
COc1ccc2nc(NC(=O)c3ccco3)sc2c1	59	28	52*	-20	29	37
Nc1nonc1C(=O)N/N=C/c1cc(Br)ccc1O	-23	14	52*	13	-3	56*
O=C(Nc1cccc(S(=O)(=O)NC2=NCCC2)c1)c1cc(Cl)ccc1[N+](=O)[O-]	·	-4	-6	90	-10	·
CCOc1ccc(CN(C)C(=O)c2cc(S(=O)(=O)N3CCCC3)ccc2C)cc1	-9	5	16	165	6	·
Cc1cc(C)nc(SCC(=O)c2cc3ccccc3oc2=O)n1	1	22	50*	-10	16	43*
CC1=C(C(=O)OC(C)C)C(c2cncc(-c3ccc(F)cc3)c2)C(C#N)=C(N)O1 (stereo unspecified)	1	35	50*	-4	34	38
COc1ccc(C2CC(=O)Oc3cc(C)c(Cl)cc32)cc1 (stereo unspecified)	6	9	53*	·	26	40*
